High-throughput results deposited in PubChem BioAssay by National Center for Advancing Translational Sciences (NCATS).
Only some compounds are listed: those with a hit (about 1.2% of all), similar ones and a draw of the others.
gsp antag: antagonizes gsp, the McCune-Albright syndrome mutation | 340,000 compounds, 0.4% hits | gsp-mutant cells, cAMP HTRF, 30 min | Potency, µM (titrated, usually from 76.9 µM), without a hit: top-dose activity change, negative = inhibition, actives largely listed as inhibitors; calls by dose curve; cell line not stated here;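 note: intracellular cAMP measured with PDE inhibitor Ro 20-1724 present during compound exposure; potency is the fitted concentration of half-maximal effect; % is set by controls: 0 for no effect and ±100 for the full control effect; nearly all actives have a fitted effect of over 65% in size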
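HTRF cAMP read-out (cAMP-d2 plus anti-cAMP antibody-K in lysis buffer, 30 min RT). Before lysis, cells are exposed to compounds with […] for 30 min at 37C in DPBS containing Ca/Mg, BSA and Tween 20.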
pAkt inh: inhibitors of Akt phosphorylation; Neuro2A IGF-stimulated pAkt S473 HTRF, 20 min; hits give low values; activity change, % for hits at 50 µM; 360,000 compounds, 0.32% hits; in the data active = activity change below about -80%; inconclusive = mostly about -51% to -80%; note: % is set by controls: 0 for no effect and ±100 for the full control effect
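Neuro2A cells (4,500/well, DMEM with 0.5% FBS) were treated with compound at a single 50 µM final concentration, stimulated with 6 nM IGF for 20 min at 37 °C, and lysed. Phospho-Akt Ser473 was read by HTRF as 665/615 ratio ×10^4.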
RXFP1 agonist: activates the human relaxin receptor RXFP1. Q9HBX9. HEK293T-RXFP1 cAMP TR-FRET, 30 min; response scale: percent of porcine relaxin response, buffer zero. Potency, µM (series often up to 57.5 µM), inactives show at the highest dose activation, actives largely listed as activators. 370,000 compounds, 0.3% hits; active = well fitted activation curve with a large enough effect; inconclusive = small, poorly fitted or top-dose-only effect; note: potency is the fitted concentration of half-maximal effect; % is set by controls: 0 for no effect and ±100 for the full control effect; nearly all actives have a fitted effect of over 60% in size
Target sequence (Q9HBX9 whole entry, looked up): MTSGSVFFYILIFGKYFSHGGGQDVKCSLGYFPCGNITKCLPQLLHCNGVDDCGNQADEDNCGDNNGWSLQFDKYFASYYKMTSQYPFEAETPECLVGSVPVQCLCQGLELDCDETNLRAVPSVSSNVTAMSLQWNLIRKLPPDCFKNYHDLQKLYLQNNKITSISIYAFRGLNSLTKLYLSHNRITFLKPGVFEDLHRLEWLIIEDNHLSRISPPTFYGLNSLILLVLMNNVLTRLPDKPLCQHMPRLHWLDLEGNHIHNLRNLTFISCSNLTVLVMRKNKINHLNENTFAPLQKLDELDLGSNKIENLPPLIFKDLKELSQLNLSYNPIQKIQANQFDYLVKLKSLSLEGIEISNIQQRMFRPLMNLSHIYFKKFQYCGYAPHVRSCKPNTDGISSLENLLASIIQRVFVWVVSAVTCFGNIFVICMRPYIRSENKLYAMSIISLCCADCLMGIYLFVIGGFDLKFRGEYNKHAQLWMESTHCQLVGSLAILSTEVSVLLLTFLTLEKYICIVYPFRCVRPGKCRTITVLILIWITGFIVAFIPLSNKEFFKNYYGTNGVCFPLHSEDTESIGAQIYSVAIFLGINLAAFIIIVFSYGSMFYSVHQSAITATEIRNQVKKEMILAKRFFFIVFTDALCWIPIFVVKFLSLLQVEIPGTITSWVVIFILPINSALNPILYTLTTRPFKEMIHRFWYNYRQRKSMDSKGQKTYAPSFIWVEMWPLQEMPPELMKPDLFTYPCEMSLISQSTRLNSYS
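HEK293 cells stably expressing RXFP1, treated 30 min at 37C with compounds plus PDE4 inhibitor Ro 20174; cAMP measured by HTRF TR-FRET. Normalized to buffer and 29 nM porcine relaxin; EC50 by Hill fit.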
gsp ag: activates gsp, the McCune-Albright syndrome mutation. Potency, µM (doses to about 76.9 µM), inactives show top-dose activation (cAMP increase), actives largely listed as activators. gsp mutant cells, cAMP HTRF, 30 min. 340,000 compounds, 0.13% hits. AID 624287; active = well fitted activation curve with a large enough effect; inconclusive = small, poorly fitted or top-dose-only effect, or another doubt; inactive = no such curve, though single readings can be large or run the other way; cell line not stated here;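 note: phosphodiesterase inhibitor Ro 20-1724 added with compounds to block cAMP breakdown; potency is the fitted concentration of half-maximal effect; nearly all actives have a fitted effect of over 60% in size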
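Cells in DMEM/10% FBS with G418 were pretreated with compounds in DMSO plus […] (300 uM stock) for 30 min at 37C. cAMP was measured by HTRF (cAMP-d2 plus anti-cAMP antibody-K) after 30 min at room temperature.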
RXFP1 antag: blocks the human relaxin receptor RXFP1 | Q9HBX9 | HEK293-RXFP1, relaxin-stimulated cAMP HTRF, 30 min; hits give low values | activity change, negative = inhibition, % at 57.5 µM | 350,000 compounds, 0.59% hits | AID 1259400;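 active = activity change of -60% or lower, but not beyond a set lower limit; inconclusive = change between -60% and -40%, or beyond the set limit; inactive = change above -40%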; note: % is set by controls: 0 for no effect and ±100 for the full control effect
* hit, by the source's call; i = inactive; ? = inconclusive; / = no result shown; ! = a repeat was not active; [ ] = remark or other dose.

SMILES	gsp antag	pAkt inh	RXFP1 agonist	gsp ag	RXFP1 antag
COc1ccc(C)cc1NC(=O)c1ccc2c(SCC(=O)O)c3c(nc2c1)CCCC3	-10.4%	i	0.2%	-26.2%	1.9
O=C(O)c1ccc2c(c1)C(=O)N([C@@H](Cc1ccc(O)cc1)C(=O)O)C2=O	/	/	1.9%	/	/
CCOC(=O)C1=C(CC)Nc2ccccc2N=C1NC(=O)CCNC(C)=O	-12.7%	i	0.5%	-2.4%[15.4 µM]	-74.6*
CCOC(=O)c1ccc(NC(=O)N2CC3CCCN3c3ccccc32)cc1 (configuration not stated)	/	/	0.5%	/	-11.7
O=C(O)c1ccc(Cn2c(SCc3cc(=O)n4cc(Br)ccc4n3)nc3ccsc3c2=O)cc1	/	/	15.8µM*	/	/
CCCN1C(=O)C(Cc2nc3ccccc3c(=O)n2CC)c2ccccc21 (configuration not stated)	/	/	0.9%	/	-9.7
O=C(Cc1n[nH]c(=O)c2ccccc12)Nc1ccc(-c2nnc3n2CCCCC3)cc1	-6.7%	-109.7%*	0.0%	5.2%	0.1
Nc1nonc1-n1nnc(C(=O)N/N=C/c2cccnc2)c1-c1cccs1	0.9%	i	0.9%	-40.9%	8.4
CCOC(=O)c1c(C)n(C)c2ccc(OCC(O)CN3CCN(C)CC3)cc12 (configuration not stated)	0.2%	i	1.8%	25.0%	/
Cc1cccn2c(=O)c3cc(C(=O)NCC4CCCO4)c(=N)n(Cc4cccnc4)c3nc12 (configuration not stated)	-2.1%	i	?	36.2%[15.4 µM]	3.0
Cc1cc(NC(=O)COCc2cc(-c3ccc(F)cc3)on2)ccc1Br	/	/	-1.7%	/	-16.8
COc1ccc(Br)cc1CN(C)CC(O)COc1ccc(Br)cc1 (configuration not stated)	-13.6%	i	0.4%	-8.6%[15.4 µM]	-63.5*
Cc1cc(C)c2c(N)c(C(=O)Nc3ccccc3C(F)(F)F)sc2n1	/	/	18.8%	/	-0.9
CCCCN1C(=O)c2[nH]nc(-c3ccccc3O)c2C1c1cc(Br)c(O)c(OC)c1 (configuration not stated)	/	/	-0.7%	/	-88.6*
CCc1cc2c(=O)c(-c3ccc4c(c3)OCCO4)coc2c(CN2CCCCC2C)c1O (configuration not stated)	-30.4%	i	3.6%	13.8%	-5.6
COc1ccc(S(=O)(=O)Nc2cccc(-c3ccc(N4CCCCCC4)nn3)c2)cc1OC	25.1µM*	i	-3.1%	-3.5%	-7.5
CC(=O)CC/C=C(\C)CC/C=C(/C)CC/C=C(\C)CCC=C(C)C	/	/	/	/	-11.4
Cc1ccc(OCC(=O)Nc2cccc(S(=O)(=O)N3CCCC3)c2)cc1C	/	i	/	-1.3%	-1.6
CCC(=O)Oc1ccc2c(c1)CC[C@@H]1[C@@H]2CC[C@@]2(C)[C@H]1C[C@@H](OC(=O)CC)[C@@H]2OC(=O)CC	/	/	/	/	-20.5
Cc1ccc(NS(=O)(=O)c2cc(NC(=O)c3ccc4c(c3)NC(=O)CS4)ccc2C)c(C)c1	-19.0%	i	-0.5%	4.7%[15.4 µM]	-63.3*
Nc1nc(N)c(-c2cccc(C(F)(F)F)c2)c(Cc2cccc(C(F)(F)F)c2)n1	1.8%	i	/	2.9%	-92.5*
COc1ccc(N2CCN(CC(=O)Nc3nc4c(s3)CC(C)CC4)CC2)cc1 (configuration not stated)	-4.3%	-119.9%*	-0.4%	6.4%	-10.1
O=C(Nc1ccc(F)cc1)C1COc2ccccc2O1 (configuration not stated)	6.1%	i	0.8%	31.6%	0.4
CCCC(=O)NCCc1nc2ccccc2n1C	1.2%	-124.1%*	0.8%	20.8%	-5.5
COc1ccc(CCNC(=O)c2ccc([N+](=O)[O-])cc2Cl)cc1OC	-9.6%	i	/	-3.7%[15.4 µM]	3.2
SMILES	gsp antag	pAkt inh	RXFP1 agonist	gsp ag	RXFP1 antag
O=C(C1CC1)N1N=C(c2cccc(Br)c2)CC1(O)C(F)(F)F (configuration not stated)	0.6%	i	2.4%	-26.3%[15.4 µM]	-35.2
COc1ccc(NC(=O)/C(Cl)=C(/Cl)S(=O)(=O)Cc2ccc(C)cc2)cn1	-8.5%	i	0.0%	-35.6%	-70.9*
CC(C)(C)C(=O)Oc1ccc(S(=O)(=O)Nc2ccccc2C(=O)NCC(=O)O)cc1	/	/	/	/	12.1
Cc1ccc(O)c(NC(=O)CCS(=O)(=O)c2nc(-c3cccs3)cc(C(F)(F)F)n2)c1	/	/	5.5%	/	-30.3
COc1ccccc1NC(=O)c1cc2c(=O)oc3ccc(C)cc3c2s1	/	/	0.3%	/	-0.1
O=C(COC(=O)CNS(=O)(=O)c1ccc(Br)cc1Cl)NC1CCCC1	-5.9%	i	0.5%	-31.4%[15.4 µM]	-93.0*
c1csc(-c2nnc(NC3CCCCC3)c3ccccc23)c1	39.8µM*	i	-1.3%	-8.7%	-26.9
CC(=O)NC(Cc1c[nH]c2ccccc12)C(=O)NCCc1ccccn1 (configuration not stated)	3.5%	i	-0.6%	-4.2%[15.4 µM]	-0.5
CCNC(=S)N1CCN(c2nc(-c3ccc(F)cc3)cs2)CC1	35.5µM*	i	1.7%	-16.1%	-8.5
Cc1ccc(C(=O)CSc2nc(-c3ccccc3)nc3c2CCCC3)cc1	/	/	6.0%	/	/
COCCCNC(=S)N1CCN(c2nc(-c3ccc(Cl)cc3)cs2)CC1	/	i	/	?	2.2
O=S(=O)(/N=C(\c1ccccc1)N1CCOCC1)c1ccc(Cl)cc1	0.4%	i	0.6%	-10.8%	3.7
O=C(COc1ccc2ccc(=O)oc2c1)Nc1cccc(S(=O)(=O)N2CCCCC2)c1	28.2µM*	i	6.4%	?	-8.0
NC(=O)c1ccc(N2CCN(c3ccc(O)cc3)CC2)c([N+](=O)[O-])c1	-6.9%	i	-1.0%	-1.4%[15.4 µM]	?
NC[C@H]1O[C@H](O[C@H]2[C@H](O[C@@H]3O[C@H](CO)[C@@H](O)[C@H]3O)C(O)[C@H](N)C[C@@H]2N)[C@H](N)[C@@H](O)[C@@H]1O (some centres not stated)	/	/	/	/	0.0
Nc1ncnc2nc(-c3ccccc3)[nH]c12	/	i	/	2.8%	9.2
Nc1ncnc2nc(SCc3ccccc3)[nH]c12	-11.2%	-113.0%*	2.7%	0.0%	6.0
CC(=O)N(Cc1cccnc1)c1nc2c(F)cc(F)cc2s1	/	/	2.0%	/	-12.6
COc1ccc(OCCNC(=O)C(Cc2c[nH]c3ccccc23)NC(C)=O)cc1 (configuration not stated)	4.2%	i	-3.4%	10µM*	6.6
N#Cc1c(SCC(N)=O)nc(-c2ccccc2)c2c1CCCC2	-17.4%	-110.6%*	-0.5%	-7.7%	-1.0
CC1CCC2(CC1)NC(=O)N(CC(=O)Nc1sc3c(c1C(N)=O)CCC3)C2=O (configuration not stated)	-18.2%	i	1.2%	-20.3%	-2.0
O=C(O)CCCCn1c(SCc2cc(=O)n3cc(Cl)ccc3n2)nc2ccsc2c1=O	14.3%	i	?	?	-4.5
Cc1ccc(-c2noc(-c3nnn(CC(=O)Nc4ccc(C)c(Cl)c4)c3N)n2)cc1	/	/	-0.1%	/	4.2
CCc1nc(N2CCN(C(=O)CCCl)CC2)c2c3c(sc2n1)CCCC3	/	i	/	0.6%	6.1
NC(=O)c1ccccc1NC(=O)CSC1=NCCS1	7.7%	i	2.3%	-7.7%	2.4
